About 14,000 (4.5%) of roughly 310,000 compounds showed an effect of 50% or more. The effect is printed as a negative number. The full list was thinned out, with strong results kept by preference.
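Also: peak tail current of the secondary pulse compared with the same well before compound.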

For the experiment, the target named is human ether-à-go-go-related gene (hERG) potassium channel (human, UniProt Q12809). As to the kind of experiment: primary screen, population patch clamp on CHO cells stably expressing hERG; higher = less effect of the substance.
Chain of human ether-à-go-go-related gene (hERG) potassium channel (Q12809 whole entry, looked up): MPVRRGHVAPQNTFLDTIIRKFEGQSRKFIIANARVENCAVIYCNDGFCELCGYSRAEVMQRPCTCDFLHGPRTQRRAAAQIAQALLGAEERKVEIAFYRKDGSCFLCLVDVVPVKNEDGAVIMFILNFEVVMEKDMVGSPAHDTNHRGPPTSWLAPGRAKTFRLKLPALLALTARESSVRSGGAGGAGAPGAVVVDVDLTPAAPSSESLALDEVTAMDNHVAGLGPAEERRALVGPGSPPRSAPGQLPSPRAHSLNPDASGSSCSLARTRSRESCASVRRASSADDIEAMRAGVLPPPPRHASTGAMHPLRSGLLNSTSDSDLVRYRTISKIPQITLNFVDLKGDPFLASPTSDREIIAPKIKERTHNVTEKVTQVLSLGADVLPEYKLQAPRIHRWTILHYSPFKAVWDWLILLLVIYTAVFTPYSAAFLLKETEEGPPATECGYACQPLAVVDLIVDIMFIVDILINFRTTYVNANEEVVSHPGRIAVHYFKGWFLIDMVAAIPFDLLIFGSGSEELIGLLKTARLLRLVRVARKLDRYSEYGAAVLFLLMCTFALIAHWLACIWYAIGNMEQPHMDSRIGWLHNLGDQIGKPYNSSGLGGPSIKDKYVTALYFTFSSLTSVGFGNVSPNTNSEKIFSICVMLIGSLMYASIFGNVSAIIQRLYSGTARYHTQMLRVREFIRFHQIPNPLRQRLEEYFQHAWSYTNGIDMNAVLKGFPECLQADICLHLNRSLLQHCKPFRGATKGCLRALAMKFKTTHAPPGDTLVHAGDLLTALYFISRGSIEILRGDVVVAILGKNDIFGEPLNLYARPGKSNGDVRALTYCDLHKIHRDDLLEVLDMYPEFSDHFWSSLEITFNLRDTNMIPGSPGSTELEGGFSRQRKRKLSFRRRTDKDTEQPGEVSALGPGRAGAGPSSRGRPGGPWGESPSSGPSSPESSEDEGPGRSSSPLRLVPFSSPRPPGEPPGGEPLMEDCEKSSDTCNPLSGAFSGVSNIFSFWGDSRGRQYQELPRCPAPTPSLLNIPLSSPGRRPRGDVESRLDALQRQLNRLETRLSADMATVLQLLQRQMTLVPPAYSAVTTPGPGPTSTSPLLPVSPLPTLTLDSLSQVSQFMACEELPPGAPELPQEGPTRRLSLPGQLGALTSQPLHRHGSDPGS
For the compound `CCN1CCN(C(=O)C(NS(=O)(=O)c2ccc3nc(C)sc3c2)C(C)C)CC1` (centres unmarked), the “hERG current change (%, negative = inhibition) at 10uM” value is on record as 0.194%. Then `O=C(c1cccs1)N1CCN(CCc2ccccc2)CC1`, with -48.6%; and `CCN(CC)CCNC(=O)c1ccc(NC(=O)c2ccc(Cl)c(S(=O)(=O)N3CCCCCC3)c2)cc1.Cl`, with -24%. As to `CN(CC(=O)Nc1ccccc1Br)C(=O)c1cc2c(s1)CCCCC2`, the “hERG current change (%, negative = inhibition) at 10uM” value amounted to -1.74%. Turning to `Cc1cccc(C(=O)NC(=S)NNC(=O)c2cccs2)c1`, the “hERG current change (%, negative = inhibition) at 10uM” value is recorded as 17.2%. Regarding `COc1cc(OC)c(NC(=O)CN(C)S(=O)(=O)c2ccc(-c3ccc(=O)[nH]n3)s2)cc1Cl`, the “hERG current change (%, negative = inhibition) at 10uM” value is -56.5%. On to `COc1ccc(OC)c(C2=NOC(C(=O)NCc3cccs3)C2)c1` (centres unmarked), for which the “hERG current change (%, negative = inhibition) at 10uM” value is on record as -13.5%.

Turning to `CCn1c(SCC(=O)Nc2ccc(OC)cc2)nc2nc3c(cc2c1=O)CCCC3`, the “hERG current change (%, negative = inhibition) at 10uM” value is on record as -62.6%. For `CCc1ccc(OCC(=O)N/N=C(\C)c2ccc(-n3ccnc3)cc2)cc1`, the “hERG current change (%, negative = inhibition) at 10uM” value is -71.8%.

Turning to `CCOc1ccc2nc(N3CCC(C(=O)N4CCC5(CC4)OCCO5)CC3)sc2c1`, the “hERG current change (%, negative = inhibition) at 10uM” value is recorded as -8.46%. Then `O=C(/C=C/c1ccc(Cl)cc1)N1CCN(Cc2ccccc2)CC1`, with -35.6%; and `CCCCCCC1C(C#N)=C(N)OC2=C1C(=O)CC(C)(C)C2` (centres unmarked), with -0.43%. For `CN(C)CCCN=Cc1c(O)n(CCc2ccccc2)c(=O)[nH]c1=O` the value was -0.99%. For `O=C(Nc1ccc(O)cc1)c1cc2n(n1)C(C(F)(F)F)CC(c1ccco1)N2` (centres unmarked) the value was -5.45%; for `COc1ccc(NC(=O)Cn2nnc(C(=O)NCc3cccs3)c2N)cc1`, 13.9%; for `COC(=O)c1c(SCC(=O)Nc2ccc(C)c(C)c2)nc(=O)[nH]c1C`, 2.16%.

On to `Cl.O=[N+]([O-])c1ccc(N2CCN(Cc3ccccc3)CC2)nc1`, for which the “hERG current change (%, negative = inhibition) at 10uM” value is on record as -59%. On to `C[C@@H](NC(=O)c1nc[nH]c1C(=O)NCc1ccc(CNC(=O)OC(C)(C)C)cc1)c1ccccc1`, for which the “hERG current change (%, negative = inhibition) at 10uM” value worked out at 6.47%. Then `COc1cc(NC(=O)CN(C)S(=O)(=O)c2ccc(-c3ccc(=O)[nH]n3)s2)cc(OC)c1`, with -5.53%. Then `CCc1cc2c(CN3CCN(CC)CC3)cc(=O)oc2cc1O`, with -8.81%; and `CCCC(=O)Oc1ccc(N(C(=O)CCC)S(=O)(=O)c2cccs2)cc1`, with 10.9%. Turning to `COc1ccc(/C=C2\SC(=S)N(Cc3cccnc3)C2=O)cc1C`, the “hERG current change (%, negative = inhibition) at 10uM” value is reported as -3.04%. For the compound `CCn1cc(C(=O)NCc2ccncc2)c(=O)c2cc(F)c(N3CCN(C(=O)c4ccco4)CC3)cc21`, the “hERG current change (%, negative = inhibition) at 10uM” value was -66.4%. For `CN(C)c1ccc(C(=O)c2ccccc2C(=O)O)c(O)c1` the value was 12.7%; for `O=C(O)c1ccc(N=Cc2c(O)[nH]c(=O)[nH]c2=O)cc1`, 8.59%.

`O=C1CN=C(c2ccc(Br)cc2)c2c(sc3c2CCCC3)N1CCN1CCCCC1`: the “hERG current change (%, negative = inhibition) at 10uM” value is -64.4%. For `CC1=C(C(=O)Nc2ccccc2)C(c2ccco2)C(C#N)=C(SCC(N)=O)N1` (centres unmarked) the value was -3.31%; for `CCOc1cc(NC(=O)c2ccccn2)c(OCC)cc1NC(=O)c1cccc(C)c1`, 8.7%. As to `CN(Cc1ccc(OC(F)F)cc1)C(=O)c1ccc2c(=O)n3c(nc2c1)CCC3`, the “hERG current change (%, negative = inhibition) at 10uM” value turned out to be -33.3%.

On to `CCCNC(=O)c1ccc(C)c(NC(=O)C2=C(C)OCCS2)c1`, for which the “hERG current change (%, negative = inhibition) at 10uM” value is 3.06%. For `Cc1cc(C)cc(NC(=S)NC2CC3CCC(C2)N3Cc2ccco2)c1` (centres unmarked) the value was -71.5%; for `O=C(CCNS(=O)(=O)/C=C/c1ccccc1)NCCc1c[nH]c2ccccc12`, 3.88%.

Source of the values: article PMC4336329 (PLoS ONE, 2015).
